Assay outcomes from PubChem.
This is one part of a sample in which hits are shown more often than they occur.
HTT cytoprotect – cytoprotection in Huntington HTT-Q103 PC12 cell model; PC12 HTT-Q103 induced, cytoprotection, ATP luminescence, 40 h; Potency, µM (series often up to 56.4 µM), usual class: activators; 230,000 tested, 0.14% active; AID 1471; further: nearly all actives have a fitted effect of over 45% in size
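Readout: ATPlite luminescence (ATP level). Model: stable PC12, inducible Htt exon1 Q103-GFP. Inducer: tebufenozide, 100 nM final. Compounds: dose series. No G418 in medium.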
PNC assembly inh – blocks assembly of the perinucleolar compartment | AID 2417 | PC3M PTB-GFP, PNC prevalence imaging, 16 h; stronger effect = lower value | activity change (PNC), negative = inhibition, % at 10 µM | 140,000 tested, 3.1% active;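 active means readout at or below -70, meaning at least 70% loss of cells showing the perinucleolar compartment, a nuclear body marking cancer cells; inconclusive means readout between -30 and a set limit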
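PC3M cells stably expressing PTB-GFP, 750–1000 cells/well, treated 16 h at 37 °C with compound (23 nl of library stock), in duplicate. After paraformaldehyde fixation and Hoechst stain, imaged at 20x; PNC prevalence scored by image analysis.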
HTT aggregate – reduces HttQ103-GFP aggregates in PC12 cells; PC12 HttQ103-GFP aggregates, Acumen cytometry, 40 h; Potency, µM (series often up to 46.1 µM), actives largely listed as inhibitors; 220,000 tested, 1.1% active; AID 1688; further: nearly all actives have a fitted effect of over 60% in size
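Multiplexed with ATP-based cell death, this channel scores GFP aggregates in PC12 cells expressing inducible HTTex1-Q103-GFP. Induction used 100 nM tebufenozide; compounds were tested in concentration series.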
Hits are given with their value; – = inactive; ? = inconclusive; · = no result given; [ ] = dose if it differs, or a comment. Unless noted, the call rests on the fitted dose curve; in most records, active means well fitted curve in the direction sought with a large enough effect; inconclusive means small, poorly fitted or top-dose-only effect, or another doubt; inactive means no such curve, though single readings can be large; an effect the other way counts as inactive or inconclusive.

SMILES	HTT cytoprotect	PNC assembly inh	HTT aggregate
C[C@@H]1C[C@](C)(C(=O)c2ccc3c(c2)OCO3)C=C1c1ccc2c(c1)OCO2	–	·	·
COCCOC(=O)c1c(C)nc(SCC(=O)Nc2ccc(OC)cc2)c(C#N)c1-c1ccco1	–	-111	–
CCC(C)c1ccccc1NC(=O)C1CCCO1 (centres undefined)	–	?	–
CC(=O)c1cc(C#N)c(Oc2ccc(F)cc2)nc1C	–	–	–
C=C(C)CCOC(=O)C(CC(=O)O)NCc1ccco1 (centres undefined)	–[10 µM]	·	–[9.22 µM]
Nc1cc(C(F)(F)F)ccc1C(=O)O	–[10 µM]	–	–
Cc1cccc(N2CCN(C(=O)c3ccc(CS(=O)(=O)c4ccccc4C)o3)CC2C)c1 (centres undefined)	–[0.074 µM]	?	22µM
Cc1ccc(S(=O)(=O)n2ccc3cccnc32)cc1	–[10 µM]	-100.0	–
O=C(CCc1nc(-c2ccccc2F)no1)Nc1ccc(Oc2ccccc2)cc1	–	?	4µM
Nc1ncc(Br)cc1Br	–[10 µM]	?	?
CN1CCN(C(=S)C(=O)Nc2ccccc2)CC1	–[10 µM]	·	–
CCOC(=O)c1cc2occc2n1CC(=O)N1CCCc2ccccc21	–[10 µM]	-84	–
COC(=O)c1ccc(C2C(C#N)=C(N)Oc3cc(C)n(C)c(=O)c32)cc1 (centres undefined)	–[0.074 µM]	–	–
CCCCN(CC)CCNC(=O)CN1C(=O)COc2ccc(S(=O)(=O)N3CCCC3)cc21	–[10 µM]	–	–
O=C(c1ccc2[nH]c3c(c2c1)CCCC3)N1CCN(c2ccc(F)cc2)CC1	–[10 µM]	–	–
CCCCOc1ccccc1NC(=O)c1ccco1	–	–	–
O=C(c1cccnc1)N1CCCc2ccccc21	–[10 µM]	–	–
CCOC(=O)c1nn(-c2ccccc2)c(=O)cc1SC1CCCCC1	–[1.9 µM]	·	–[9.22 µM]
Cc1cc(NC(=O)/C=C/c2ccccc2)no1	–[10 µM]	–	–
CC(C)CNS(=O)(=O)c1ccc(CCC(=O)N2CCN(Cc3ccc4c(c3)OCO4)CC2)cc1	–[0.074 µM]	–	11µM
O=C1[C@H]2[C@H]3[C@H](O)[C@H](O)C/C(=N/OCc4ccccc4)[C@H]3CC[C@@H]2C(=O)N1C[C@@H]1CCCO1	–[10 µM]	·	·
COC1=C(c2ccccc2)C(=O)c2ccccc2C1=O	·	–	?
COCCOC(=O)C1=C(C)OC(N)=C(C#N)C1c1ccco1 (centres undefined)	–[10 µM]	-100	?
CCOC(=O)c1cnc(SC)nc1NCCOC	–	·	–
CC1CCN(C(=O)COc2ncnc3ccccc23)CC1	–[10 µM]	·	–
SMILES	HTT cytoprotect	PNC assembly inh	HTT aggregate
CCc1ccc(C(O)(c2ccccc2OC)C(CN2CCOCC2)c2ccccc2)cc1 (centres undefined)	–	·	11µM
COc1ccc(C(=O)Nc2cc(OC)ccc2OC)cc1	–	–	–
COC(=O)CNC(=O)COC(=O)C(Cc1ccccc1)NC(=O)c1ccco1 (centres undefined)	–	-115	–
COC(=O)C12CCC3(SCCS3)C(C(=O)OC)(CCC13SCCS3)C2	–[10 µM]	–	–
Cc1ccc(-n2ncc3c(=O)n(CC(=O)OCc4ccccc4)cnc32)cc1	–	–	–
CC1CCC(C(C)C)C(OCC(O)CN2CCCC(C)C2)C1 (centres undefined)	·	·	–
O=C(CC1C(=O)NCCN1Cc1c(F)cccc1Cl)NCCCn1ccnc1 (centres undefined)	–[10 µM]	·	–[9.22 µM]
C=CCNC(=S)N/N=C(\C)c1ccc(-n2ccnc2)cc1	–	·	?
CC(C)c1nc(C#N)c(N2CCOCC2)o1	–[10 µM]	–	–
COc1cccc(-c2cc(C(F)(F)F)nc(N3CCC(C)CC3)n2)c1	–	–	–
Nc1nonc1C(=O)N/N=C/c1cc(Br)ccc1O	–	·	?
Nc1cc(S(=O)(=O)C(F)(F)F)ccc1C(=O)O	?	-127	–
Cc1cc(C)c(/C=N/n2c(C)cc(C)c(C#N)c2=O)c(C)c1	·	–	–
OC(COc1ccc(OCc2ccccc2)cc1)CN1CCOCC1 (centres undefined)	–	–	–
COc1ccc(C2CC(c3ccc(F)cc3)Nc3nc(N)nn32)cc1 (centres undefined)	–[10 µM]	–	–
O=C(NC1CCCCC1)NC1(C(=O)NCCCN2CCOCC2)CCCCC1	–	–	–
CN(C)S(=O)(=O)N1CCN(S(=O)(=O)c2ccccc2)CC1	–	?	–
CCCn1c(NC(=O)c2cccc(S(=O)(=O)N3CCCC3)c2)nc2ccccc21	–[0.074 µM]	–	11.2µM
O=C(CNC(=O)c1cccs1)NCC(=O)OCC(=O)c1ccc([N+](=O)[O-])cc1	–	·	–
Cc1ccc(C)c(N2CCN(C(=O)Nc3ccc4c(c3)N(C)C(=O)CS4)CC2)c1	–	·	22µM
